# How the values were obtained:
# [1] = tested on: Vero E6 infected with SARS-CoV-2; test: morphology score (similarity to uninfected cells); higher = more like uninfected cells; conditions: 24 h
# [2] = tested on: Vero E6 infected with SARS-CoV-2; test: SARS-CoV-2 infection rate relative to infected DMSO; higher = more infection, active = 60 or less; conditions: 24 h
Compound,morphology score [1],SARS-CoV-2 infection rate [2]
COc1cc2c(cc1OC)[C@@]13CCN4CC5=CCO[C@H]6CC(=O)N2[C@H]1[C@H]6[C@H]5C[C@H]43 [brucine] (10 µM),0.0385,105% (inactive)
CCOC(=O)[C@@H](N)CCC(=O)N[C@@H](CSCc1ccccc1)C(=O)N[C@@H](C(=O)OCC)c1ccccc1 [ezatiostat] (10 µM),0.202,78.5% (inactive)
Nc1[nH]cnc2ncnc1-2 [adenine] (10 µM),0.0482,102% (inactive)
O=C(OC(C(F)(F)F)C(F)(F)F)N1CCN(Cc2cccc(Oc3ccccc3)c2)CC1 (10 µM),-0.142,24.5% (active)
O=C1CCC(N2C(=O)c3ccccc3C2=O)C(=O)N1 (stereo not drawn) [thalidomide] (10 µM),-0.223,104% (inactive)
Cc1cc(Nc2ncnc3ccc(-c4ccc(CNCCS(C)(=O)=O)o4)cc23)ccc1Oc1ccn2ncnc2c1 [HER2-Inhibitor-1] (10 µM),0.174,95% (inactive)
CCOC(=O)C1=C(C)NC(c2ccccc2)=C(C(=O)OCc2ccc([N+](=O)[O-])cc2)[C@@H]1C#Cc1ccccc1 (10 µM),0.304,89% (inactive)
O=C1N(c2ccccc2)c2ccccc2C1(Cc1ccncc1)Cc1ccncc1 [linopirdine] (10 µM),0.249,91% (inactive)
NC(=O)[C@@H](CC1CC1)[C@@H](CCC(F)(F)F)C(=O)N[C@H]1N=C(c2ccccc2)c2cccc(F)c2NC1=O (10 µM),0.179,102% (inactive)
COc1cc(-n2c(=S)[nH]c3ccccc3c2=O)c(Cl)cc1Cl [mdivi-1] (10 µM),-0.0304,112% (inactive)
Nc1nc(N)c(N=O)c(OCC2CCCCC2)n1 (10 µM),0.621,54.5% (active)
O=S(=O)(O)c1ccc(-c2c3nc(c(-c4ccc(S(=O)(=O)O)cc4)c4ccc([nH]4)c(-c4ccc(S(=O)(=O)O)cc4)c4nc(c(-c5ccc(S(=O)(=O)O)cc5)c5ccc2[nH]5)C=C4)C=C3)cc1 (10 µM),-0.0273,102% (inactive)
O=C(NC1CCN(CCc2c[nH]c3ccccc23)CC1)c1ccccc1 [indoramin] (10 µM),0.105,102% (inactive)
COc1ccc(-c2nc3cc(C4=NNC(=O)CC4C)ccc3[nH]2)cc1 (stereo not drawn) [pimobendan] (10 µM),0.129,94% (inactive)
NCC[C@H](O)C(=O)N[C@@H]1C[C@H](N)[C@@H](O[C@H]2O[C@H](CN)[C@@H](O)[C@H](O)[C@H]2O)[C@H](O)[C@H]1O[C@H]1O[C@H](CO)[C@@H](O)[C@H](N)[C@H]1O [amikacin] (10 µM),-0.122,91% (inactive)
N[C@@H](CC(=O)N1CCn2c(nnc2C(F)(F)F)C1)Cc1cc(F)c(F)cc1F [sitagliptin] (10 µM),0.0472,98% (inactive)
Fc1ccc(C(c2ccc(F)cc2)N2CCN(C/C=C/c3ccccc3)CC2)cc1 [flunarizine] (10 µM),0.364,69.5% (inactive)
CC(C)(C)C(=O)Oc1ccc(S(=O)(=O)Nc2ccccc2C(=O)NCC(=O)O)cc1 [sivelestat] (10 µM),0.168,95% (inactive)
CS(=O)(=O)Oc1ccc2c(NC(N)=O)c(C(=O)c3ccc(Cl)cc3Cl)oc2c1 [lirimilast] (10 µM),0.204,101% (inactive)
CC1(C)OC2(C)C(O)CC1CC2O (stereo not drawn) [epomediol] (10 µM),0.173,100% (inactive)
CCNCCCNCCCCNCCCNCC (0.833333 µM),0.312,80.5% (inactive)
C=C1/C(=C\C=C2/CCC[C@]3(C)[C@@H]([C@H](C)/C=C/C=C/C(O)(CC)CC)CC[C@@H]23)C[C@@H](O)C[C@@H]1O [seocalcitol] (10 µM),-0.0779,110% (inactive)
O=C1NC(=O)C(c2ccccc2)(c2ccccc2)N1 [phenytoin] (10 µM),0.168,97% (inactive)
COc1ccc(/C=C\c2cc(OC)c(OC)c(OC)c2)cc1OP(=O)(O)O [fosbretabulin] (0.833333 µM),0.0485,112% (inactive)
C=C[C@]1(C)CC[C@@H](C(=C)C)C[C@H]1C(=C)C [beta-elemene] (10 µM),-0.205,111% (inactive)
O=C(O)/C=C/c1ccc(O)c(O)c1 [caffeic-acid] (10 µM),-0.0394,110% (inactive)
O=C(O)C[C@H](O)C(=O)O [malic-acid] (10 µM),-0.0659,104% (inactive)
c1ccc2[nH]c(-c3cscn3)nc2c1 [tiabendazole] (10 µM),0.157,111% (inactive)
Oc1ccc(-c2c(-c3ccccc3)nn3c(C(F)(F)F)cc(C(F)(F)F)nc23)cc1 (10 µM),0.0465,104% (inactive)

# Source: the supplement of paper PMC13380429
